Test results published in PubChem BioAssay.
For some assays here: Entries with a potency or affinity are not part of this list. Active and inactive are the calls of the source.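 Rule for the calls, unless noted: active = fluorescence ratio normalized to control raised more than 50% in primary screen plus both repeat runs; inactive = the rest.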

Tests used:
[1] = tested on: TRPC4 beta (transient receptor potential cation channel C4), mouse; assay: TRPC4 cation channel opening, retest – cell-based, Fluo4 calcium, HEK293 TRPC4beta/mu-opioid, duplicates, 10 µM, confirmation (AID 2426); conditions: Fluo4 calcium fluorescence, at 10 µM; stronger effect = higher value
[2] = tested on: transient receptor potential cation channel C4 beta (TRPC4), mouse; assay: TRPC4 cation channel opening, second retest – cell-based, second round, Fluo4, HEK293 TRPC4beta/mu-opioid, 1 µM, confirmation (AID 2461;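 active = primary screen active and over 50% activation in each of two duplicate runs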); conditions: Fluo4 calcium fluorescence, at 1 µM; stronger effect = higher value
[3] = tested on: TRPC4 (transient receptor potential cation channel C4 beta), mouse; assay: potentiation of DAMGO EC20 TRPC4 response – cell-based, second round, Fluo-4, HEK293 TRPC4beta/mu-opioid, 1 µM, confirmation (AID 2554;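 active = primary screen hit whose fluorescence ratio, in both repeats, exceeds the weak agonist control mean by 3 SD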); conditions: DAMGO EC20, Fluo-4 calcium flux, at 1 µM; stronger effect = higher value
[4] = tested on: TRPC4 beta (transient receptor potential cation channel C4), mouse; assay: potentiation of DAMGO EC20 TRPC4 response – cell-based, Fluo-4, HEK293 TRPC4beta/mu-opioid, confirmation (AID 2555;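 active = primary screen hit whose calcium fluorescence ratio, in both repeats, exceeds the weak agonist control mean by 3 SD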); conditions: DAMGO EC20, Fluo-4 calcium flux, at 10 µM; stronger effect = higher value
[5] = target: Short transient receptor potential channel 4 (Mus musculus) (UniProt Q9QUQ5); assay: blockers of DAMGO-evoked TRPC4 calcium flux – cell-based, Fluo4, HEK293 TRPC4beta/mu-opioid, confirmation (AID 2636;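 active = calcium signal cut by more than 3 SD below the full-agonist control yet still positive, in both repeats and the earlier primary screen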); conditions: at 10 µM; stronger effect = higher value
Chain of Short transient receptor potential channel 4 (Mus musculus) (Q9QUQ5 whole entry, looked up): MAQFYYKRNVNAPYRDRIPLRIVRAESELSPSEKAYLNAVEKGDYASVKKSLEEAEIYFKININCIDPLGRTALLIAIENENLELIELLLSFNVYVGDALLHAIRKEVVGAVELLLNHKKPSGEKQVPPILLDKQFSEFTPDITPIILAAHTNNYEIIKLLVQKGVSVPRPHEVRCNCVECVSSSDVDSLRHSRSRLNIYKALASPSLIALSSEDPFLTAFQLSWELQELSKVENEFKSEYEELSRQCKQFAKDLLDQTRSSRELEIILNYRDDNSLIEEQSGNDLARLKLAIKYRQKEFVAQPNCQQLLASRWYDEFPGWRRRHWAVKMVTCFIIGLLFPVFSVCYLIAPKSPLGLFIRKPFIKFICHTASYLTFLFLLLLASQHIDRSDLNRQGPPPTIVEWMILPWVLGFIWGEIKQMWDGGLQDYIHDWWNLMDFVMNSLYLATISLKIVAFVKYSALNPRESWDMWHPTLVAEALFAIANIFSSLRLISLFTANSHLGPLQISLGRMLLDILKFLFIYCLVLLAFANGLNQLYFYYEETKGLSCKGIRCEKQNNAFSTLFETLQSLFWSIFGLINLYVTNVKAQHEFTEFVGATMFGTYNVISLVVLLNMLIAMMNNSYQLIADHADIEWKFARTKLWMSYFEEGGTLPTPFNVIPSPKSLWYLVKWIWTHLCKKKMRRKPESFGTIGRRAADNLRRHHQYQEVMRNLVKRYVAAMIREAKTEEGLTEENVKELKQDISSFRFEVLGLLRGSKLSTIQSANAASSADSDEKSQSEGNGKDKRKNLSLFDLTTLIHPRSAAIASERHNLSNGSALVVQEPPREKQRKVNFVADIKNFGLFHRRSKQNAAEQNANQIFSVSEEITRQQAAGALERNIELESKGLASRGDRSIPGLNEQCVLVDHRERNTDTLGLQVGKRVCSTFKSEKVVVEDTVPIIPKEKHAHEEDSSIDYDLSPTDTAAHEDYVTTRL

[6] = target: Short transient receptor potential channel 4 (Mus musculus) (UniProt Q9QUQ5); assay: blockers of DAMGO-evoked TRPC4 calcium flux – cell-based, second round, Fluo4, HEK293 TRPC4beta/mu-opioid, 1 µM, confirmation (AID 2637;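 active = calcium signal ratio cut to more than 3 SD under the fully stimulated control mean yet still positive, in both repeats and the primary screen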;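 for inhibition: percent of integrated ratio relative to wells lacking test compound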); conditions: at 1 µM; stronger effect = higher value
[7] = target: Short transient receptor potential channel 4 (Mus musculus) (UniProt Q9QUQ5); assay: calcium entry via TRPC4 opening agents – cell-based, HEK293 TRPC4/mu-opioid, Fluo-4 calcium, dose response (AID 434937;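 active = primary screen activator hit with a dose response curve and TRPC4 channel activation at any tested dose; inactive = no activation, no dose response, or not a primary hit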)
[8] = target: Short transient receptor potential channel 4 (Mus musculus) (UniProt Q9QUQ5); assay: potentiation of DAMGO-evoked TRPC4 calcium signal – cell-based, HEK293 TRPC4/mu-opioid, Fluo-4 calcium, EC20 DAMGO, dose response (AID 434941;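 active = earlier screen potentiator hit that boosts the TRPC4 ion channel at some dose, with a dose response; inactive = no potentiation, no dose response, or not a prior hit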;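 note: calcium entry triggered by an EC20 dose of DAMGO at the co-expressed mu-opioid receptor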)
[9] = target: Short transient receptor potential channel 6 (Mus musculus) (UniProt Q61143); assay: TRPC6 blockade by TRPC4 inhibitor hits – cell-based, HEK293, membrane potential dye, duplicate, selectivity assay for TRPC4 inhibitor project, confirmation (AID 434948;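 active = active in primary screen and both duplicates, each dropping signal beyond three positive-control SD with fluorescence still positive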); conditions: HEK293 TRPC6, membrane potential dye fluorescence, at 10 µM, stimulated with maximal-effect acetylcholine; stronger effect = higher value
Chain of Short transient receptor potential channel 6 (Mus musculus) (Q61143 whole entry, looked up): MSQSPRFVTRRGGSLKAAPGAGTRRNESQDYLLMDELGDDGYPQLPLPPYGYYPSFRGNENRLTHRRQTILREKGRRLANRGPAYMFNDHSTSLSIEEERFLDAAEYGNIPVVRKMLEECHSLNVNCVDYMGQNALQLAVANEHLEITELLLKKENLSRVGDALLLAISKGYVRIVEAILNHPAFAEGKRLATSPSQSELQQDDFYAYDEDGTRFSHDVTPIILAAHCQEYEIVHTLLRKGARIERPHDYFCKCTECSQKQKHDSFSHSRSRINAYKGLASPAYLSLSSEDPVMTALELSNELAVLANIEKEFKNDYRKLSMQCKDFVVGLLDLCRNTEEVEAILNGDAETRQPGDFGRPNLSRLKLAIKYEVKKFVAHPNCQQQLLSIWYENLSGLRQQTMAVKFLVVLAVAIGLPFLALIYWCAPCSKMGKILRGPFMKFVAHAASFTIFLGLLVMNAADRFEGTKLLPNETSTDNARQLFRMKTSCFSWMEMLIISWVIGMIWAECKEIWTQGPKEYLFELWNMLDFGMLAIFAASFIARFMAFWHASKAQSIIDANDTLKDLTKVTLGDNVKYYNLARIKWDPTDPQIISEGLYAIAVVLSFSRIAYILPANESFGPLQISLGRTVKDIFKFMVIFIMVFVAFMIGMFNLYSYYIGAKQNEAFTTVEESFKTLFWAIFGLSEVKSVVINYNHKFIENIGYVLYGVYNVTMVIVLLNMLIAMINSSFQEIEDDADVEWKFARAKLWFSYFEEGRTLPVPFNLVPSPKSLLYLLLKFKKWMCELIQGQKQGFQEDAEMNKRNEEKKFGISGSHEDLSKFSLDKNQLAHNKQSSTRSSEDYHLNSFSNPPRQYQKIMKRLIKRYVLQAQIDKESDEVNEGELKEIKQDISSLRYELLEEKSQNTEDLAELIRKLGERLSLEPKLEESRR

[10] = target: Short transient receptor potential channel 6 (Mus musculus) (UniProt Q61143); assay: TRPC6 opening by TRPC4 activator hits – cell-based, HEK293, membrane potential dye, duplicate, selectivity assay for TRPC4 activator project, confirmation (AID 434950;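 active = membrane potential signal rise above negative control mean plus 3 SD in both duplicates, also active in the earlier TRPC4 screen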); conditions: HEK293 TRPC6, membrane potential fluorescence, at 10 µM; activation: stronger effect = higher value; outcome: activation
[11] = target: Short transient receptor potential channel 6 (Mus musculus) (UniProt Q61143); assay: positive modulators of mouse TRPC6 channel – HEK293 cells, membrane potential dye, duplicate, selectivity assay for TRPC4 potentiator project, confirmation (AID 434952;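 active = compound raising the membrane signal above positive-control mean plus 3 SD in both repeats, and a primary screen hit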); conditions: HEK293 TRPC6, membrane potential dye fluorescence, at 10 µM, maximal acetylcholine added after compound; stronger effect = higher value
[12] = target: Short transient receptor potential channel 4 (Mus musculus) (UniProt Q9QUQ5); assay: calcium flux activators in TRPC4/5HT1a cells, counter-screen for TRPC4 activator project, cell-based, second counter screen, HEK293 TRPC4/5HT1a, Fluo-4 (AID 434977;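 active = calcium signal rise above buffer-control mean plus 5 SD in both duplicates, and also a hit in the primary screen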); conditions: Fluo-4 calcium flux, at 10 µM; stronger effect = higher value
[13] = serotonin-gated TRPC4 signal block – cell-based, second counter screen, HEK293 TRPC4/5HT1a, Fluo-4, counter-screen for TRPC4 inhibitor project, confirmation (AID 434978;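 active = primary screen active whose calcium signal fell more than 3 SD beyond the full-serotonin control mean in both duplicate plates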;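 for outcome: serotonin given first at submaximal then at maximal dose after compound preincubation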); conditions: Fluo-4 calcium flux, at 10 µM, serotonin added to trigger calcium flux; stronger effect = higher value
[14] = tested on: TRPC4 (mouse), co-expressed with 5HT1a in HEK293; assay: enhancement of serotonin-evoked TRPC4 response – cell-based, second counter screen, HEK293 TRPC4/5HT1a, Fluo-4, counter-screen for TRPC4 potentiator project, confirmation (AID 434979;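 active = signal rise over 3 SD above mean of control wells given weak agonist, in both repeats and first screen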); conditions: Fluo-4 calcium flux, at 10 µM, serotonin added at its EC20 dose; stronger effect = higher value
[15] = nonspecific calcium rise without TRPC4 – cell-based, HEK293 mu-opioid receptor line, counter-screen for TRPC4 activator project, confirmation (AID 449723;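 active = hit in primary screen, with calcium signal over 5 SD above buffer well mean in both duplicates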;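 note: counter screen cells carry the mu-opioid receptor alone and lack TRPC4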); conditions: HEK293 mu-opioid cells, Fluo-4 calcium fluorescence, at 10 µM; stronger effect = higher value
[16] = nonspecific potentiation of DAMGO calcium response – cell-based, HEK293 mu-opioid receptor line, counter-screen for TRPC4 allosteric potentiator project, confirmation (AID 449724;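 active = calcium signal rise more than 3 SD above the low-dose agonist control mean, in both duplicate plates and the primary screen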); conditions: HEK293 mu-opioid receptor cells, Fluo-4 calcium flux, at 10 µM, compound added before EC20 DAMGO stimulus; stronger effect = higher value

| Compound | outcome [1] | outcome [2] | outcome [3] | outcome [4] | inhibition [5] | inhibition [6] | outcome [7] | outcome [8] | outcome [9] | outcome [10] | outcome [11] | outcome [12] | inhibition [13] | outcome [14] | outcome [15] | outcome [16] | outcome [13] | outcome [6] | inhibition [9] | outcome [5] |
| --- | --- | --- | --- | --- | --- | --- | --- | --- | --- | --- | --- | --- | --- | --- | --- | --- | --- | --- | --- | --- |
| CCCCCN1C2=NCCN2c2ccccc21 | inactive | inactive | inactive | inactive | 94% (active) | 70% (active) | inactive | inactive | inactive | inactive | inactive | inactive | 25.1% (active) | inactive | inactive | inactive |  |  |  |  |
| N/C(Cc1cccc2ccccc12)=N\OC(=O)c1cccs1 | inactive | inactive | inactive | inactive | 54% (active) | 55% (active) | inactive | inactive | inactive | inactive | inactive | inactive |  | inactive | inactive | inactive | inactive |  |  |  |
| Cc1nc2scc(-c3ccccc3)c2c(=O)n1N=C1C=CC(=O)C=C1 | inactive | inactive | inactive | inactive | 69% (active) |  | inactive | inactive | inactive | inactive | inactive | inactive | 21% (active) | inactive | inactive | inactive |  | inactive |  |  |
| CC(/C=C1\SC(=S)N(C(C(=O)O)C(C)C)C1=O)=C\c1ccccc1 (centres undefined) | inactive | inactive | inactive | inactive | 99% (active) |  | inactive | inactive | inactive | inactive | inactive | inactive | 16% (active) | inactive | inactive | inactive |  | inactive |  |  |
| Cc1cccc(N(C(=O)c2snc(C(N)=O)c2N)C(C(=O)NCC2CCCO2)c2ccc3ncccc3c2)c1 (centres undefined) | inactive | inactive | inactive | inactive | 85% (active) |  | inactive | inactive | inactive | inactive | inactive | inactive |  | inactive | inactive | inactive | inactive | inactive |  |  |
| Cc1ccc(C(CNS(=O)(=O)c2ccc([N+](=O)[O-])cc2)N2CCN(C)CC2)cc1 (centres undefined) | inactive | inactive | inactive | inactive | 54% (active) | 63% (active) | inactive | inactive | inactive | inactive | inactive | inactive |  | inactive | inactive | inactive | inactive |  |  |  |
| COCCn1c(SCC(=O)Nc2ccccc2OC)nc2c([nH]c3ccccc32)c1=O | inactive | inactive | inactive | inactive | 71% (active) |  | inactive | inactive | inactive | inactive | inactive | inactive | 36.6% (active) | inactive | inactive | inactive |  | inactive |  |  |
| CCOc1cc(CNC2CCCC2)cc(Cl)c1OCc1ccccc1 | inactive | inactive | inactive | inactive | 76% (active) |  | inactive | inactive | inactive | inactive | inactive | inactive | 33% (active) | inactive | inactive | inactive |  | inactive |  |  |
| Cc1ccc(-n2cccn2)c(CN2CCCC(C(=O)c3ccc4c(c3)OCO4)C2)c1 (centres undefined) | inactive | inactive | inactive | inactive | 53% (active) |  | inactive | inactive |  | inactive | inactive | inactive | 38% (active) | inactive | inactive | inactive |  | inactive | 28% (active) |  |
| CCCOc1ccc(-c2nc(SCc3ccccc3)[nH]c(=O)c2C#N)cc1OC | inactive | inactive | inactive | inactive | 66% (active) |  | inactive | inactive | inactive | inactive | inactive | inactive |  | inactive | inactive | inactive | inactive | inactive |  |  |
| COc1cc(C(=O)N(CCc2ccccc2)C2=CC3CCC(C2)N3C)cc(OC)c1OC (centres undefined) | inactive | inactive | inactive | inactive |  | 54% (active) | inactive | inactive | inactive | inactive | inactive | inactive |  | inactive | inactive | inactive | inactive |  |  | inactive |
| CC1Oc2ccccc2C=C1/C=N/Nc1ccc(C(=O)O)cc1 (centres undefined) | inactive | inactive | inactive | inactive | 82% (active) | 51% (active) | inactive | inactive | inactive | inactive | inactive | inactive | 38.1% (active) | inactive | inactive | inactive |  |  |  |  |
| CN(CC(=O)NC1CCCc2ccccc21)C1CCCCC1 (centres undefined) | inactive | inactive | inactive | inactive | 80% (active) |  | inactive | inactive | inactive | inactive | inactive | inactive |  | inactive | inactive | inactive | inactive | inactive |  |  |
| COc1ccccc1N1CCN(CC(C)N(C(=O)C2CCCCC2)c2ccccn2)CC1 (centres undefined) | inactive | inactive | inactive | inactive | 93% (active) | 52% (active) | inactive | inactive | inactive | inactive | inactive | inactive | 1.31% (active) | inactive | inactive | inactive |  |  |  |  |
